TEAD-YAP inh: TEAD-YAP interaction inhibition. HEK-TIYL cells, TEAD-Gal4/YAP UAS-luciferase luminescence. inhibition, % at 9.12 µM. hit rate 1.4% among 640,000; in the data active = inhibition above about 32%;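 also: 0% = median of test compound wells and 100% = reference inhibitor wells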
MITF inh: inhibitors of human MITF; hit rate 0.91% among 650,000; inhibition, % at 2.6 µM; O75030; AID 1259374; AlphaScreen MITF homodimerization, bead proximity signal; in the data active = inhibition above about 50%;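 also: 0% = vehicle wells with protein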
GPR151 ag: activators of human GPR151; Q8TDV0; PathHunter beta-arrestin GPR151 cells, luminescence; activation, % at 11.2 µM; hit rate 1% among 650,000; in the data active = activation above about 4.9%;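 also: 0% = median of compound wells and 100% = cells with positive control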
FBW7 activator: activators of human E3 ligase FBW7. Q969H0. AlphaScreen FBW7–phospho-cyclin E peptide binding, activator screen. normalized activity (activation), % at 26.1 µM. hit rate 0.13% among 650,000; in the data active = normalized activity above about 1.9%;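 also: purified mutant Fbw7 with reduced substrate affinity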
Target sequence (Q969H0 whole entry, looked up): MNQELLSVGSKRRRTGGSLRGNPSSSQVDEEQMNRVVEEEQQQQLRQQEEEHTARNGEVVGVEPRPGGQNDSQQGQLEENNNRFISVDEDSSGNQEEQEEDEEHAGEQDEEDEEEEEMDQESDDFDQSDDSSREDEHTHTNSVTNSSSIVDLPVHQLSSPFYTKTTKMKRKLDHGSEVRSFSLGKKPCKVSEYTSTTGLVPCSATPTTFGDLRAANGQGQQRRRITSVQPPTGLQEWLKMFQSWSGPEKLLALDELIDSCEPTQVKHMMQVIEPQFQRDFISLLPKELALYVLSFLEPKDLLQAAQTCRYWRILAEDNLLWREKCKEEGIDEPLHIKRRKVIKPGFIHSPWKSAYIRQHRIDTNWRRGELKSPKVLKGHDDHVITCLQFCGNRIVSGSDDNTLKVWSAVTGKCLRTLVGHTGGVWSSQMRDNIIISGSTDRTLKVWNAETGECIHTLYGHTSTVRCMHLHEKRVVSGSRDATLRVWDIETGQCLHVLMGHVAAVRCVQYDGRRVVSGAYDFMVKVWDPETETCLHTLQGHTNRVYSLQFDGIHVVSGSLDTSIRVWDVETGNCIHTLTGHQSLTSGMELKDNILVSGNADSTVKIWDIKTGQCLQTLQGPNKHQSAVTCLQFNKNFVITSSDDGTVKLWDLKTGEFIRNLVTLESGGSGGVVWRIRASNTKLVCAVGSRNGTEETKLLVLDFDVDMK
MITF confirm: human MITF inhibition, confirmation; inhibition, % at 2.6 µM; hit rate 16% among 4,700; shares compounds with MITF inh; AlphaScreen MITF homodimerization, biotin/His-MITF beads;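 active = inhibition above a cutoff derived from the DMSO control wells, cut at about 28% in these data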;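 also: 0% = MITF dimer wells with DMSO only; inhibitors lower the bead chemiluminescence by keeping MITF from dimerizing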
AS interf DR: AlphaScreen optical interference, dose response counter-screen; shares compounds with MITF inh; AlphaScreen optical interference counterscreen, cell-free; IC50, µM; hit rate 6% among 480; AID 1259373; call rule not given here
AS interf ctr: AlphaScreen optical interference, counter-screen; shares compounds with MITF inh; LysRS AlphaScreen counterscreen, signal interference, triplicate; inhibition, % at 2.6 µM; hit rate 7.6% among 4,700; AID 1259376;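 active = inhibition above a cutoff derived from the DMSO control wells, cut at about 30% in these data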
An asterisk follows results filed as active. The list is not random: actives were taken first. Their share in the collection is about 3.5%.

O=[N+]([O-])c1ccc(N2CCN(Cc3cccc([N+](=O)[O-])c3)CC2)cc1 was read as TEAD-YAP inh 12, MITF inh 16, GPR151 ag -1 and FBW7 activator 0.
`COc1cccc(/C=N/NC(=O)C(=O)NC(C)c2ccccc2)c1O` (configuration not stated) gave TEAD-YAP inh 10, MITF inh 50, GPR151 ag 2 and FBW7 activator -2.
`O=C(CSc1nc2[nH]ncc2c(=O)n1-c1ccccc1)Nc1ccc([N+](=O)[O-])cc1Cl` gave TEAD-YAP inh 15, MITF inh -2, GPR151 ag -1 and FBW7 activator 0.
Screening CCNC(=O)CC1SC(=Nc2ccc(OC)cc2)N(C)C1=O (configuration not stated) returned TEAD-YAP inh -10, MITF inh -8, GPR151 ag -2 and FBW7 activator 0.
`O=C(/C=C/c1ccco1)NCCCCCCNC(=O)/C=C/c1ccco1` gave TEAD-YAP inh -28, MITF inh 55*, GPR151 ag 0, FBW7 activator 0, MITF confirm 69*, AS interf DR >6.5 and AS interf ctr 7.
CCCCn1c(=O)[nH]c(=O)c2c1nc(-c1ccc([N+](=O)[O-])o1)n2C was read as TEAD-YAP inh 15, MITF inh 79*, GPR151 ag 0, FBW7 activator 0, MITF confirm 66*, AS interf DR >7 and AS interf ctr 5.
For c1ccc(-c2ccccc2OCCCCN2CCOCC2)cc1 the results were TEAD-YAP inh -3, MITF inh 77*, GPR151 ag 2, FBW7 activator 0, MITF confirm -10 and AS interf ctr -4.
`COc1cc(CN2CCN(Cc3ccccc3Br)CC2)c([N+](=O)[O-])cc1OC` gave TEAD-YAP inh -3, MITF inh 71*, GPR151 ag 1, FBW7 activator 1, MITF confirm 22 and AS interf ctr 0.
Screening COc1cc(C2CC(=O)NC3=C2C(=O)CC(c2ccc(OC)c(OC)c2)C3)ccc1O (configuration not stated) returned TEAD-YAP inh 10, MITF inh 17, GPR151 ag -1 and FBW7 activator 1.
Screening COc1ccc(CCN(C)C2CCCN(S(=O)(=O)c3ccsc3)C2)cc1OC (configuration not stated) returned TEAD-YAP inh 2, MITF inh 9, GPR151 ag 1 and FBW7 activator 0.
Screening COc1ccc(OC)c(NC(=O)c2cc3c(s2)-c2ccccc2S(=O)(=O)C3)c1 returned TEAD-YAP inh 8, MITF inh 1, GPR151 ag 1 and FBW7 activator 0.
CC1(C2CC2)NC(=O)N(CC(=O)Nc2ccc(S(=O)(=O)N3CCCCC3)cc2)C1=O (configuration not stated) was read as TEAD-YAP inh 0, MITF inh 62*, GPR151 ag -1, FBW7 activator 1, MITF confirm 5 and AS interf ctr 11.
For CN(C)c1ccc(C(=O)/C=C/c2ccccc2)cc1 the results were TEAD-YAP inh -60, MITF inh 24, GPR151 ag -3 and FBW7 activator 0.
Screening COc1ccc(CCNC(=S)Nc2ccc(C(=O)O)cc2)cc1OC returned TEAD-YAP inh -4, MITF inh -8, GPR151 ag 2 and FBW7 activator 0.
For CC1CCCN(CCOc2ccccc2[N+](=O)[O-])C1 (configuration not stated) the results were TEAD-YAP inh 6, MITF inh 54*, GPR151 ag -1, FBW7 activator 0, MITF confirm 2 and AS interf ctr 5.
For CN(Cc1ccon1)C(=O)c1ccc(OC2CCN(CCc3ccccc3)CC2)cc1 the results were TEAD-YAP inh 9, MITF inh 2, GPR151 ag -1 and FBW7 activator 0.
`O=c1[nH]c2ccccc2n1CN1CCOCC1` gave TEAD-YAP inh -3, MITF inh 90*, GPR151 ag 2, FBW7 activator 0, MITF confirm 5 and AS interf ctr 11.
`Cc1ccc(S(=O)(=O)N2CCN(Cc3ccccc3Br)CC2)cc1` gave TEAD-YAP inh 6, MITF inh 61*, GPR151 ag -2, FBW7 activator 0, MITF confirm 13 and AS interf ctr 15.
Oc1ccc(/C=N/Nc2ccc3ccccc3n2)c(O)c1O was read as TEAD-YAP inh -30, MITF inh 21, GPR151 ag -1 and FBW7 activator -1.
For CC(C)C(=O)Nc1ccc(NC(=O)c2cccc(Cl)c2)cc1 the results were TEAD-YAP inh -47, MITF inh 7, GPR151 ag -1 and FBW7 activator 0.
`Cc1ncc2c(c1CNC(=O)Cc1cccs1)CCN(C(=O)C1(C)CCCCC1)C2` gave TEAD-YAP inh 7, MITF inh 74*, GPR151 ag -1, FBW7 activator 0, MITF confirm 15 and AS interf ctr 10.
`O=C(O)c1cc(S(=O)(=O)N2CCOCC2)c(Br)s1` gave TEAD-YAP inh 6, MITF inh 6, GPR151 ag 0 and FBW7 activator 0.
For Clc1ccc(CCNc2ncnc3c2cnn3-c2ccc(Cl)cc2)cc1 the results were TEAD-YAP inh 0, MITF inh 9, GPR151 ag 0 and FBW7 activator 0.
Screening Cc1cc(Cl)ccc1NC(=O)N[C@H]1C[C@H]2C(=O)N[C@@H](CC(C)C)C(=O)N2C1 returned TEAD-YAP inh -7, MITF inh 16, GPR151 ag -1 and FBW7 activator 0.
`Cc1cccc(C(C)(C)C)c1OCCN1CCOCC1` gave TEAD-YAP inh 6, MITF inh 80*, GPR151 ag 0, FBW7 activator 0, MITF confirm 5 and AS interf ctr 10.
For Cc1cc(C)nc(Nc2ccc(C)c([N+](=O)[O-])c2)n1 the results were TEAD-YAP inh -13, MITF inh 21, GPR151 ag 0 and FBW7 activator 0.
For C#CCn1c(=NC(=O)C(C)C)sc2cc(F)cc(F)c21 the results were TEAD-YAP inh -5, MITF inh 18, GPR151 ag 2 and FBW7 activator 0.
CSc1cccc(CN2CCCC(CNC(=O)c3cccs3)C2)c1 (configuration not stated) was read as TEAD-YAP inh 19, MITF inh 16, GPR151 ag -3 and FBW7 activator 1.
`c1ccc(N2CCN(c3cc(NCCN4CCOCC4)ncn3)CC2)nc1` gave TEAD-YAP inh -3, MITF inh 1, GPR151 ag 0 and FBW7 activator 0.
COc1ccc(CCNC(=O)c2cc(Nc3ccnn3C)nc3ccccc23)cc1 was read as TEAD-YAP inh -4, MITF inh 69*, GPR151 ag -2, FBW7 activator 0, MITF confirm 0 and AS interf ctr -2.
Screening CC(=O)c1ccc(Oc2ccc(-c3cnc4ccccc4n3)cc2[N+](=O)[O-])cc1 returned TEAD-YAP inh -4, MITF inh 2, GPR151 ag 0 and FBW7 activator 0.

Bioassay records deposited in PubChem BioAssay by The Scripps Research Institute Molecular Screening Center.
